Test results from PubChem BioAssay AID602282 (Johns Hopkins Ion Channel Center, 2012).
The campaign covered roughly 1,100 compounds. About 1,000 (91%) were called active.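 How the source made its calls: active means inhibition above 3 SD of the buffer control wells (cut at about 41% in these data); inactive means the rest.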 So high a share suggests a set chosen from earlier hits. These entries were drawn from the full list.

Assay: reduced carbachol calcium response, RGS4-induced M3R cells, confirmation, RGS4 activator project, cell-based, HEK293 M3R/RGS4 inducible, calcium flux, duplicate (AID 602282);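 further: signal is the integrated peak-minus-minimum Fluo4 fluorescence over baseline ratio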
Settings: carbachol calcium flux Fluo4, at 10 µM, active compounds read high
In the case of CC(C)Oc1cccc(C(=O)C2CCCN(C3CCOCC3)C2)c1 (configuration not stated), the inhibition is reported as 42.5% (active). In the case of C=CC12CN(C)[C@@H]3C4CO[C@H](C[C@H]41)[C@]1(C(=O)Nc4ccccc41)[C@@H]32 (some centres not stated), the inhibition is reported as 84% (active).
